# Laboratory results as given in the supplement of paper PMC13380429.
# A number with no mark means an inactive call.
# System: Vero E6 infected with SARS-CoV-2
# Test: inhibition of SARS-CoV-2 cytopathic effect; higher = more antiviral protection, active = above 15
# Conditions: 8.33 nM; 48 h
row,Structure (SMILES),inhibition of SARS-CoV-2 cytopathic effect
1,CCC(=O)OCC(=O)[C@@]1(OC(=O)CC)[C@@H](C)C[C@H]2[C@@H]3CCC4=CC(=O)C=C[C@]4(C)[C@@]3(Cl)[C@@H](O)C[C@@]21C [beclomethasone-dipropionate],-9.23%
2,NC[C@@H](O)CC(=O)O [aminohydroxybutyric-acid],-1.06%
3,CC(=O)[C@H]1CC[C@H]2[C@@H]3CC[C@H]4C[C@H](O)CC[C@]4(C)[C@H]3C(=O)C[C@]12C [alfaxalone],0.56%
4,Cc1cc(C)cc(NC(=O)Cc2ccc(OC(C)(C)C(=O)O)cc2)c1 [efaproxiral],-2.52%
5,O=C(O)[C@H](O)c1ccccc1 [mandelic-acid],3.41%
6,C[C@@H]1CN(Cc2ccc(F)cc2)[C@@H](C)CN1C(=O)c1cc2c(C(=O)C(=O)N(C)C)cn(C)c2cc1Cl [talmapimod],-0.66%
7,Cc1ccc(-c2csc3ncnc(SCCC(=O)O)c23)cc1,6.66%
8,CC12CCC(C(=O)N(CCCCN3CCN(c4ccccn4)CC3)C1=O)C2(C)C (stereo not given) [piricapiron],-0.34%
9,CCC1=C[C@@H]2CN3CCc4c([nH]c5ccccc45)[C@@](C(=O)OC)(C2)[C@@H]13 [catharanthine],0.35%
10,O=C(NC1CCN(CCc2c[nH]c3ccccc23)CC1)c1ccccc1 [indoramin],1.24%

# Same assay, conditions: 100 nM; 48 h
row,Structure (SMILES),inhibition of SARS-CoV-2 cytopathic effect
1,CNC1CC(c2ccc(Cl)c(Cl)c2)c2ccccc21 (stereo not given) [indatraline],0.7%
2,O=C1c2ccccc2C(Cc2ccncc2)(Cc2ccncc2)c2ccccc21,-1.48%
3,N#Cc1c(N)nc(SCc2csc(-c3ccc(Cl)cc3)n2)c(C#N)c1-c1ccc(OCCO)cc1 [capadenoson],-1.11%
4,NC(=O)c1ncn([C@@H]2O[C@H](CO)[C@@H](O)[C@H]2O)c1O [mizoribine],0.9%
5,Cc1cnc(-c2cnc(NCCNc3ccc(C#N)cn3)nc2-c2ccc(Cl)cc2Cl)[nH]1,-2.16%
6,Cc1cccc(C)c1NC(=O)/N=C1\CCCN1C [xilobam],1.82%
7,O=[N+]([O-])c1cccc2cn[nH]c12 [7-nitroindazole],3.57%
8,Cc1cc2sc(NC(=O)Cc3ccccc3)nc2cc1Cl,2.19%
9,CC(CNC(=O)c1cccnc1)NC(=O)c1cccnc1 (stereo not given) [nicaraven],-1.71%
10,Nc1nc(O)c2nc(Br)n([C@@H]3O[C@@H]4COP(=O)(O)O[C@H]4[C@H]3O)c2n1 [8-bromo-cGMP],2.06%
11,C[C@H]1[C@H](C)CC[C@]2(C(=O)O)CC[C@]3(C)C(=CC[C@@H]4[C@@]5(C)C[C@@H](O)[C@H](O)[C@@](C)(CO)[C@@H]5CC[C@]43C)[C@H]12 [asiatic-acid],-0.32%
12,COc1cc(-n2c(=S)[nH]c3ccccc3c2=O)c(Cl)cc1Cl [mdivi-1],-0.2%
13,CO/N=C(\C(=O)N[C@@H]1C(=O)N2C(C(=O)OCOC(=O)C(C)(C)C)=C(/C=C\c3scnc3C)CS[C@H]12)c1csc(N)n1 [cefditoren-pivoxil],-2.07%
14,Nc1ncnc2c1c(-c1ccc(Cl)cc1)nn2-c1cccc(-c2cnnn2Cc2cccc(-c3ccccc3)c2)c1,-1.05%
15,CNc1nc(NCc2ccc(NS(C)(=O)=O)cc2Cl)cc(-c2ccccn2)n1,0.48%
16,N#C/C(=C\c1ccc(O)c(O)c1)C(=O)OCCc1cccs1,7.36%
17,CN1CCN(CC(=O)N2c3ccccc3C(=O)Nc3cccnc32)CC1 [pirenzepine],-2.09%
18,Cc1cc(Nc2ncnc3ccc(-c4ccc(CNCCS(C)(=O)=O)o4)cc23)ccc1Oc1ccn2ncnc2c1 [HER2-Inhibitor-1],-0.2%
19,CC[C@H](C)[C@@H]1NC(=O)[C@H](Cc2ccc(OC)cc2)NC(=O)CCCSC[C@@H](C(=O)N2CCC[C@H]2C(=O)N[C@@H](CC(C)C)C(=O)NCC(N)=O)NC(=O)[C@H](CC(N)=O)NC(=O)[C@H](CCC(N)=O)NC1=O [carbetocin],-1.53%
20,O=C(c1ccc(F)cc1)C1CCN(CCn2c(=S)[nH]c3ccccc3c2=O)CC1 [altanserin],0.34%
